Here are results for 20 molecules from PubChem BioAssay.

The structures appear in SMILES notation. Values without a mark were called inactive. For some of these results: Results with a measured potency or affinity are listed apart. Active and inactive are the calls of the source. Unless noted, how the calls were made is not given here.

The nature of assay [1]: antimalarial activity against Dd2 strain (AID 2302;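 active means growth inhibition above 50% at the single 2 µM test dose, taken to imply half-maximal potency below 2 µM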;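 further: 0% = DMSO untreated growth and 100% = chloroquine plus artemisinin killed control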). The note with it: P. falciparum Dd2 in RBCs, LDH growth readout, 72 h; at 2 µM; active compounds read high.
The nature of assay [2]: HepG2 cytotoxicity, primary screen, cytotoxicity control for P. falciparum antimalarial project, cell-based, ATP luminescence (AID 2303;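 active means inhibition above 50%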;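 further: 0% = DMSO wells and 100% = digitonin-killed cells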). The note with it: HepG2 viability, 24-48 h, at 10 µM, active compounds read high.
Assay [3] addresses L-lactate dehydrogenase (Plasmodium falciparum (isolate CDC / Honduras)) (UniProt Q27743). The assay can be described thus: PfLDH activity inhibition – cell lysate, 3D7 strain, counter-screen for P. falciparum growth inhibition project (AID 2304).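 Further: 0% = vehicle and 100% = reference inhibitor.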 The note with it: P. falciparum 3D7 crude extract, LDH APAD/NBT absorbance; at 2 µM; active compounds read high.
A short description of assay [4]: inhibition of 3D7 malaria parasite growth – strain 3D7 (AID 2306).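 Further: 0% = DMSO wells and 100% = chloroquine plus artemisinin control wells.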 The note with it: P. falciparum 3D7 erythrocytic growth, LDH absorbance, 72 h; at 2 µM; active compounds read high.
For assay [5], the target named is Calcium-dependent protein kinase 1 (Plasmodium falciparum (isolate 3D7)) (UniProt P62344). The assay can be described thus: PfCDPK1 kinase inhibitors, biochemical, TCAMS library (AID 1159585; cut-off not given, nearly all actives have IC50 up to about 0.98 µM;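 further: inhibitors leave more ATP so luminescence rises with inhibition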). Conditions: recombinant PfCDPK1, Kinase-Glo ATP depletion luminescence. (In general: In Kinase-Glo more light means more ATP remaining.)
Sequence of Calcium-dependent protein kinase 1 (Plasmodium falciparum (isolate 3D7)) (P62344 whole entry, looked up): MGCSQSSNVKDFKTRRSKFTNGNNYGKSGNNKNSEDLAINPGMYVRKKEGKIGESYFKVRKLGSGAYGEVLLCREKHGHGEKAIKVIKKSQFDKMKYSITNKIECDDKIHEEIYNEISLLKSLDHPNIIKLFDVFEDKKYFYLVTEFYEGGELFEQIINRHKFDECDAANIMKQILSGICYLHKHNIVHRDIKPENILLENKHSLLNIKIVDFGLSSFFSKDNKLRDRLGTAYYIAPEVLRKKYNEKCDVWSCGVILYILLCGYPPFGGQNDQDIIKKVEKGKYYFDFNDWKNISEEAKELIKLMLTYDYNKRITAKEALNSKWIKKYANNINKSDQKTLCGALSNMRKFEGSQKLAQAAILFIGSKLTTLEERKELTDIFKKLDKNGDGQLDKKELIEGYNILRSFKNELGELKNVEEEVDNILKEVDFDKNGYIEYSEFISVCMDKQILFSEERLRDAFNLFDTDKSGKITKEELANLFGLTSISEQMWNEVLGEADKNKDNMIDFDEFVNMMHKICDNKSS
For assay [6], the target named is Plasmodium falciparum protein kinase 6 (PK6, PF3D7_1337100) (UniProt Q8IDW1). The assay can be described thus: PfPK6 kinase inhibitors, biochemical, TCAMS library (AID 1159586). Conditions: recombinant PfPK6, Kinase-Glo ATP depletion luminescence.
Sequence of Plasmodium falciparum protein kinase 6 (PK6, PF3D7_1337100) (Q8IDW1 1-305): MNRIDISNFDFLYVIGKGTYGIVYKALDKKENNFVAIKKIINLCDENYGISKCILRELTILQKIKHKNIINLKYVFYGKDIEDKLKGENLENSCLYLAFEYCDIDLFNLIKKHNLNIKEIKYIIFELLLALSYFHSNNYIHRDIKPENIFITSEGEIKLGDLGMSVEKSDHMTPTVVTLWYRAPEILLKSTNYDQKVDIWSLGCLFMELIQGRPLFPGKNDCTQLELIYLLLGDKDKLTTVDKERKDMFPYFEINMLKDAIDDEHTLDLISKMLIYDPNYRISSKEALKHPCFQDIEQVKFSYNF
Assay [7] addresses Protein kinase 7 (PK7), Plasmodium falciparum 3D7 (PF3D7_0213400) (UniProt Q7YTF7). The assay is described as follows: inhibition of Plasmodium PK7 catalytic activity – biochemical, TCAMS antimalarial set, Kinase-Glo luminescence (AID 1159587). The note with it: recombinant PfPK7, Kinase-Glo ATP depletion luminescence.
Assay [8] deals with Calcium-dependent protein kinase 4 (Plasmodium falciparum (isolate 3D7)) (UniProt Q8IBS5). The assay can be described thus: PfCDPK4 kinase inhibitors, biochemical, TCAMS library (AID 1159588; cut-off not given, nearly all actives have IC50 up to about 0.91 µM). The note with it: recombinant PfCDPK4, Kinase-Glo ATP depletion luminescence.
Sequence of Calcium-dependent protein kinase 4 (Plasmodium falciparum (isolate 3D7)) (Q8IBS5 whole entry, looked up): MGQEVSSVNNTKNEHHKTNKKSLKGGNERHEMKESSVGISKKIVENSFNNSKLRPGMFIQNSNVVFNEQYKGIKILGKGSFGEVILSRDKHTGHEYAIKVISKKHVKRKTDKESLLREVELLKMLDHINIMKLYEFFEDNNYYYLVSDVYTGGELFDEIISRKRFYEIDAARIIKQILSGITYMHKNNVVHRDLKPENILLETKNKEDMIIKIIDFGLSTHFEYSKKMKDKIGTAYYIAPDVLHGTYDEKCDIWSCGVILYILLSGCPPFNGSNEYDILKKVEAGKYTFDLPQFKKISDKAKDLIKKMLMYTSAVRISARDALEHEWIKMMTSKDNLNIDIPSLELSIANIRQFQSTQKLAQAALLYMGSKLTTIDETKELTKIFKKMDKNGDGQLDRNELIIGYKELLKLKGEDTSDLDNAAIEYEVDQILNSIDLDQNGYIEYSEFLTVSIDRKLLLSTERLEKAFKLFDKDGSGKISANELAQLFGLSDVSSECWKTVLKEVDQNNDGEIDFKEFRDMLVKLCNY

Sequence of Protein kinase 7 (PK7), Plasmodium falciparum 3D7 (PF3D7_0213400) (Q7YTF7 1-343): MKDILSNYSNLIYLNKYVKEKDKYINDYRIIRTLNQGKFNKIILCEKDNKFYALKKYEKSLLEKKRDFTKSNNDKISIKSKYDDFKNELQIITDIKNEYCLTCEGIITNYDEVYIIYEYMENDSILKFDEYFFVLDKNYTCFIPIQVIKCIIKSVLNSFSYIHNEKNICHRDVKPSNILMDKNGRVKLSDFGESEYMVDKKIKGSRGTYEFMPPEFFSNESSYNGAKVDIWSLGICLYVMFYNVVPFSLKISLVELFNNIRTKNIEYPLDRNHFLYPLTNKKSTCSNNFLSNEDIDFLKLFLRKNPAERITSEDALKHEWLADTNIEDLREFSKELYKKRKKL
Sequence of L-lactate dehydrogenase (Plasmodium falciparum (isolate CDC / Honduras)) (Q27743 whole entry, looked up): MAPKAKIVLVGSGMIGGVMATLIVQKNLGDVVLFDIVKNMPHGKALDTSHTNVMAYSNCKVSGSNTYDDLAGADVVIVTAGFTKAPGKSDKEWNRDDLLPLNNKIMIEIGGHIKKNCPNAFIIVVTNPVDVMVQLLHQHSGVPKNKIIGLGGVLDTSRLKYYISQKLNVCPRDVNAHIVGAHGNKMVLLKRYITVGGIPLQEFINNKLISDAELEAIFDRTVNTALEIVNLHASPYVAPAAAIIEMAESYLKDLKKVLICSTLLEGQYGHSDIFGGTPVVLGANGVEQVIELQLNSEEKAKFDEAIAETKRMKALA

Broadly, the inhibition is the change of the read-out against control, counted positive when it falls. On to `CC(C)COc1ccc(Cl)cc1Cc1ccc(-c2nc3ccc(F)cc3[nH]2)o1`, for which the growth inhibition in assay [1] was 49%; in assay [4] it was 97% (active). For the same molecule, the results for the inhibition in assay [2] and in assay [3] were 35% and 6%, respectively. Moreover, the result in assay [5], in assay [6], in assay [7] and in assay [8] was inactive.
`O=S(=O)(NCCN1CCCC1)c1ccc(-c2cccc(CNCc3ccccc3)c2)s1`: the results for the growth inhibition in assay [1] and in assay [4] were 43% and 94% (active), respectively. Besides, the inhibition in assay [2] is 44%; in assay [3], 0%. Also, the result in assay [5], in assay [6], in assay [7] and in assay [8] was inactive.
On to `CCN(CC)CCN(Cc1ccc(-c2ccc(C(F)(F)F)cc2)cc1)C(=O)Cn1c(CCc2cccc(F)c2F)nc(=O)c2cccnc21`, for which the growth inhibition was 89% (active) in assay [1] and 101% (active) in assay [4]. Besides, the inhibition in assay [2] was 75% (active); in assay [3], 2%. Further, the result in assay [5], in assay [6], in assay [7] and in assay [8] was inactive.
In the case of `CCc1ccc(CN(Cc2ccc(C)cc2)Cc2ccc(NC(C)=O)cc2)cc1`, the results for the growth inhibition in assay [1] and in assay [4] were 79% (active) and 89% (active), respectively. Moreover, the inhibition is 6% in assay [2] and -1% in assay [3]. For the same molecule, the result in assay [5], in assay [6], in assay [7] and in assay [8] was inactive.
Consider `CS(=O)(=O)CCNCc1nc(-c2ccc3c(=O)[nH]cnc3c2)cs1`, for which the growth inhibition in assay [1] was 96% (active); in assay [4], 86% (active). For the same molecule, the inhibition in assay [2] is 81% (active); in assay [3], 0%. The outcome in assay [5], in assay [6], in assay [7] and in assay [8] was inactive.
In the case of `CC(C)COc1ccc(Cl)cc1Cc1nc(-c2nc3ccc(CN4CCCCC4)cc3[nH]2)co1`, the growth inhibition in assay [1] is 70% (active); in assay [4], 101% (active). Also, the inhibition in assay [2] is 49%; in assay [3], -4%. Moreover, the outcome in assay [5], in assay [6], in assay [7] and in assay [8] was inactive.
As to `CN1CCC(NCc2cccc(-c3ccc(S(=O)(=O)NCc4ccccc4)cc3)c2)CC1`, the growth inhibition in assay [1] is 93% (active); in assay [4], 100% (active). Besides, the inhibition in assay [2] is 61% (active); in assay [3] it was 0%. Further, the result in assay [5], in assay [6], in assay [7] and in assay [8] was inactive.
Regarding `COc1ccc2nccc([C@@H](O)CN3CCC(NC(=O)c4[nH]c5ccccc5c4-c4ccccc4)CC3)c2c1`, the growth inhibition in assay [1] was 68% (active); in assay [4] it was 96% (active). The inhibition was 18% in assay [2] and 0% in assay [3]. Moreover, the result in assay [5], in assay [6], in assay [7] and in assay [8] was inactive.
For `O=C(O)c1cc(C(F)(F)F)co1`, the growth inhibition is 19% in assay [1] and 96% (active) in assay [4]. The inhibition was -4% in assay [2] and 1% in assay [3]. In addition, the outcome in assay [5], in assay [6], in assay [7] and in assay [8] was inactive.
As to `O=C(Nc1ccc(-c2nc3ccccc3[nH]2)cc1)c1cccc([N+](=O)[O-])c1`, the figures for the growth inhibition in assay [1] and in assay [4] were 56% (active) and 101% (active), respectively. Besides, the inhibition in assay [2] is 45%; in assay [3] it was -3%. Besides, the result in assay [5], in assay [6], in assay [7] and in assay [8] was inactive.
For the molecule `CCN(C(=O)NC)[C@@H]1c2cc(C#N)ccc2OC(C)(C)[C@H]1O`, the growth inhibition in assay [1] was 2%; in assay [4], 96% (active). For the same molecule, the inhibition in assay [2] was 3%; in assay [3], -8%. The result in assay [5], in assay [6], in assay [7] and in assay [8] was inactive.
Regarding `COc1cc2c(cc1NC(=O)CN1CCN(C(=O)c3ccco3)CC1)oc1ccccc12`, the growth inhibition in assay [1] and in assay [4] was 96% (active) each time. The inhibition in assay [2] was 13%; in assay [3], -2%. Also, the result in assay [5], in assay [6], in assay [7] and in assay [8] was inactive.
With `CCCCC(=O)NC(c1cccs1)c1cc(Cl)c2cccnc2c1O` (stereo not given), the growth inhibition was 90% (active) in assay [1] and 93% (active) in assay [4]. The inhibition is 50% (active) in assay [2] and 1% in assay [3]. Besides, the outcome in assay [5], in assay [6], in assay [7] and in assay [8] was inactive.
In the case of `O=C(NCCCCN1CCC(c2nc3ccccc3s2)CC1)c1cc2ccccc2[nH]1`, the values for the growth inhibition in assay [1] and in assay [4] were 64% (active) and 86% (active), respectively. In addition, the values for the inhibition in assay [2] and in assay [3] were 43% and -5%, respectively. For the same molecule, the outcome in assay [5], in assay [6], in assay [7] and in assay [8] was inactive.
Take `O=C(Nc1cccc(CN2CCN(Cc3ccc(O)cc3)CC2)c1)c1cccc(C(F)(F)F)c1`: the values for the growth inhibition in assay [1] and in assay [4] were 15% and 91% (active), respectively. In addition, the inhibition in assay [2] is 21%; in assay [3] it was 2%. In addition, the outcome in assay [5], in assay [6], in assay [7] and in assay [8] was inactive.
In the case of `CN(c1ccc(F)cc1)S(=O)(=O)c1ccc(Cl)c(C(=O)Nc2cccc(C#N)c2)c1`, the growth inhibition in assay [1] is 58% (active); in assay [4], 95% (active). The inhibition was 5% in assay [2] and -4% in assay [3]. Moreover, the result in assay [5], in assay [6], in assay [7] and in assay [8] was inactive.
With `COc1ccc2nccc([C@@H](O)CN3CCC(NCc4cc5ccccc5s4)CC3)c2c1`, the growth inhibition is 53% (active) in assay [1] and 97% (active) in assay [4]. Moreover, the values for the inhibition in assay [2] and in assay [3] were 8% and 3%, respectively. In addition, the outcome in assay [5], in assay [6], in assay [7] and in assay [8] was inactive.
`O=C(Nc1ccc(OC2CCN(Cc3ccccc3)C2)c(Cl)c1)c1ccco1` (stereo not given): the results for the growth inhibition in assay [1] and in assay [4] were 94% (active) and 95% (active), respectively. Besides, the inhibition in assay [2] was 13%; in assay [3] it was 6%. The outcome in assay [5], in assay [6], in assay [7] and in assay [8] was inactive.
For the molecule `COc1cc2nc(Nc3ccc(Oc4ccccc4)cc3)nc(Nc3ccc(Oc4ccccc4)cc3)c2cc1OC`, the growth inhibition in assay [1] was 45%; in assay [4] it was 95% (active). Besides, the inhibition in assay [2] was 5%; in assay [3] it was 6%. Moreover, the outcome in assay [5], in assay [6], in assay [7] and in assay [8] was inactive.
As for `NC(N)=NN=Cc1c2ccccc2c(Cl)c2cc(Cl)ccc12`, the values for the growth inhibition in assay [1] and in assay [4] were 28% and 97% (active), respectively. The inhibition is 26% in assay [2] and -3% in assay [3]. In addition, the outcome in assay [5], in assay [6], in assay [7] and in assay [8] was inactive.
